# From the supplement of paper PMC3334620
# The full ranking holds about 33,000 sequences; the median of “E-score (-0.5 to 0.5)” is about -0.043, and the highest 2% start at about 0.37. What follows is part of a selection rich in the highest values, with near analogues and random picks from the rest.
# Molecular target: T1, Upc2 (UniProt Q12151)
# T1 sequence: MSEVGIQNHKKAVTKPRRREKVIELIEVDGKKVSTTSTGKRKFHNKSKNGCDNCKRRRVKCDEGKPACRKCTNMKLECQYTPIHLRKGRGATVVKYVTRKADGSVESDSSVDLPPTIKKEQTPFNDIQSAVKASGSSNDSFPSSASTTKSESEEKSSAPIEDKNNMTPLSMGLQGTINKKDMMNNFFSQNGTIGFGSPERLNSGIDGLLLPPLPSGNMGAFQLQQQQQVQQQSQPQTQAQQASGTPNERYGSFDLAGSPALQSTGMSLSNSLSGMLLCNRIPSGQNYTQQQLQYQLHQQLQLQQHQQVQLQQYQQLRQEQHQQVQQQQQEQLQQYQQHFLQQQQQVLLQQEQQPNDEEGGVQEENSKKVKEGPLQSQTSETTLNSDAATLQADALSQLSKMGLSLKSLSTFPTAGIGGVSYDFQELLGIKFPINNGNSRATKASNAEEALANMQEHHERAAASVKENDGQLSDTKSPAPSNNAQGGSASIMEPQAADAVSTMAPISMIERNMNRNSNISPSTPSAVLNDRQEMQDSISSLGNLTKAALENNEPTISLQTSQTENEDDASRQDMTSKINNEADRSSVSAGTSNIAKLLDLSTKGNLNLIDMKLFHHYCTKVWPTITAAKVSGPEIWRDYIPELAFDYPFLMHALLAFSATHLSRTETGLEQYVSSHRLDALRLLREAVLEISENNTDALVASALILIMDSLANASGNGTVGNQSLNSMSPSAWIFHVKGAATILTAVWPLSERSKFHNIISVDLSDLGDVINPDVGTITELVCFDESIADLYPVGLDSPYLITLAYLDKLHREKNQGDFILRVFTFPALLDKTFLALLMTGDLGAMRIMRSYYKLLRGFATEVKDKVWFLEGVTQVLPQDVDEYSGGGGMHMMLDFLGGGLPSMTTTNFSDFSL
# Assay: PBM E-score (8-mer binding enrichment) (E-score (-0.5 to 0.5)); higher = stronger / more preferred TF binding
# Conditions: protein concentration: 200 nM; construct: GST-full length
# In short: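 Universal all-10-mer Agilent arrays, fresh or stripped once, were converted to double-stranded form by primer extension. GST-tagged yeast transcription factors from PURExpress in vitro transcription/translation, full-length or DNA-binding domain only, were applied at about 100-200 nM and detected with fluorescent anti-GST. After masliner normalisation, the Universal PBM Analysis Suite scored each ungapped eight-base word together with its reverse complement by E-score.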
row,Sequence,PBM E-score
1,GCACGAAC,0.25
2,ATAGAACG,0.253
3,ATGTCGTG,-0.0693
4,CATGAGGC,-0.218
5,AGACGGCC,-0.222
6,CTCAATAA,-0.213
7,CGCCTATC,-0.0576
8,AGTGCGAT,0.0239
9,AGTATAAA,0.238
10,CTCACGAA,0.0214
11,AGTCGCTC,0.0535
12,AGACGATC,-0.0293
13,CAACGGGC,0.00552
14,GCTGTGAC,0.111
15,CTACCACA,-0.234
16,GCAACGAA,0.314
17,GAAGCAGA,-0.244
18,CCGAGGCC,0.102
19,GGTAACGA,0.346
20,CCAAGCTA,-0.182
21,AGTGAGAG,-0.279

row,Sequence,PBM E-score
1,AAGGTTCA,-0.145
2,GCCGTACC,0.379
3,CAATCGTC,-0.144
4,TATCCATA,0.2
5,ACGACAGC,0.336
6,GTACGGAC,0.35
7,CGACCAGA,0.0386
8,CTTGCACC,0.0237
9,GCCTTCGC,-0.106
10,ACTCGTAC,0.472
11,CCAACCCA,-0.236
12,TCGTACGA,0.471
13,CCTCGTAG,0.389
14,GACTCGAA,-0.194
15,AGAACGAT,0.342
16,AAGATGCC,0.00959
17,CGTATGCC,0.372
18,CCGTACCC,0.379
19,ACTTTTCA,-0.0685
20,AAGGCACC,-0.24
21,AACGCTAG,-0.089

row,Sequence,PBM E-score
1,ATATGGTA,0.158
2,ACGAGTTA,0.392
3,AAATCGTG,0.0785
4,TCTACGAA,0.335
5,GCTTACTA,-0.0799
6,CAGCACGG,-0.256
7,CCATCAAG,-0.12
8,ACGTTTAG,0.397
9,CTTTCGTC,-0.043
10,TGACGAAA,0.00712
11,GCACTGGA,-0.0891
12,CTTGAAGC,-0.183
13,ATCGTTAG,0.239
14,CTTGTATC,-0.0734
15,CGTACACA,0.418
16,TCGGTGCA,-0.104
17,GCTCCTAC,0.0461
18,TAATGTAA,-0.0142
19,ATTCGTTG,0.215
20,CCGGAACG,0.376
21,CCGTTTAG,0.468
